HP1b binding inh: blocks HP1-beta chromodomain binding to methylated histone tails | P83916 | AlphaScreen HP1-beta / biotin-H3K9me3 peptide binding | Potency, µM (top dose mostly 114 µM), for inactives: at the highest dose activity change, negative = inhibition, usual class: inhibitors | 390,000 tested, 0.56% active | AID 540317; also: potency is read from the fitted curve at half-maximal effect; nearly all actives have a fitted effect of over 70% in size
Target sequence (P83916 whole entry, looked up): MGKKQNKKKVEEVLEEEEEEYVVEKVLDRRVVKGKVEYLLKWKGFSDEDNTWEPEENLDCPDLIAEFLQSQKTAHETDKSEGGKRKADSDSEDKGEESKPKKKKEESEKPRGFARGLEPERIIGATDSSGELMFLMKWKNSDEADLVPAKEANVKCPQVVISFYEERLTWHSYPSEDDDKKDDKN
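Compound inhibition of the preformed complex between 50 nM HP1-beta and 50 nM biotinylated H3K9me3 peptide was read by AlphaScreen. Buffer was PBS pH 7.4 with 0.01% Tween-20. Incubations ran 30 min at room temperature, with 10 ug/mL donor/acceptor beads.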
JMJD2A Tudor inh: blocks the human JMJD2A Tudor domain; O75164; Potency, µM (highest dose often 114 µM), without a hit: at the top dose activity change, negative = inhibition, actives largely listed as inhibitors; AlphaScreen JMJD2A-Tudor / H3K4me3 peptide binding; 390,000 tested, 4.4% active; also: potency is read from the fitted curve at half-maximal effect; % is scaled to controls: 0 for no effect and ±100 for the full control effect; nearly all actives have a fitted effect of over 50% in size
PI5P4K alpha inh: blocks human PI5P4K alpha kinase activity | 330,000 tested, 1.2% active | P48426 | PI5P4Kalpha enzyme, ADP-Glo luminescence, 60 min; hits give low values | max response, %; active = max response of -50% or lower; inconclusive = between -30% and -50%; inactive = -30% or higher; also: value at the top dose of about 77 µM; % is scaled to controls: 0 for no effect and ±100 for the full control effect
Target sequence (P48426 whole entry, looked up): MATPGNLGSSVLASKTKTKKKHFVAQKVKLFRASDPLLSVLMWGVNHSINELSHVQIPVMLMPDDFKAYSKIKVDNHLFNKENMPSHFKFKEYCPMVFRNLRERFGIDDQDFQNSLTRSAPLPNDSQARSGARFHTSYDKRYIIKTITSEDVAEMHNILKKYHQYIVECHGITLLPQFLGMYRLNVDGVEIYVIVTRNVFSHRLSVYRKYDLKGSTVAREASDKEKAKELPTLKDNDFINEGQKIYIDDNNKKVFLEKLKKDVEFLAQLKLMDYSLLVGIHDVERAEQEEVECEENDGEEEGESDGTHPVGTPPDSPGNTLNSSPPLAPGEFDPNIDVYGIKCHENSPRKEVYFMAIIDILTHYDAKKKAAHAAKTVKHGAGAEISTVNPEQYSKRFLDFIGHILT
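PI5P4Kalpha ADP-Glo assay; 5 microM ATP final; 60 min RT reaction; HEPES pH 7.4/EGTA/CHAPS, 5% DMSO; controls lacking substrate or enzyme; luminescent end-point.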
G9a inh: G9a (human) methyltransferase inhibition. 350,000 tested, 8.8% active. Q96KQ7. Potency, µM (top dose mostly 102 µM), for the others: at the top dose activity, negative = inhibition, actives largely listed as inhibitors. G9a H3K9 monomethylation, AlphaScreen, 2 h. AID 504332; also: potency is read from the fitted curve at half-maximal effect; % is scaled to controls: 0 for no effect and ±100 for the full control effect; nearly all actives have a fitted effect of over 75% in size
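Quantitative HTS format: methyltransferase activity on a biotin-tagged H3K9 peptide is measured by AlphaScreen, using a rabbit anti-monomethyl-H3K9 antibody with streptavidin donor and anti-IgG acceptor beads. Final levels are 20 nM enzyme, 500 nM peptide, 20 uM SAM; 2 h RT.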
BAZ2B inh: inhibitors of human BAZ2B bromodomain; Q9UIF8; AlphaScreen BAZ2B-H3K14Ac peptide displacement; Potency, µM (titrated, usually from 114 µM), for the others: at the top dose activity change, negative = inhibition, hits mostly inhibitors; 360,000 tested, 4.4% active; AID 504333; also: potency is read from the fitted curve at half-maximal effect; % is scaled to controls: 0 for no effect and ±100 for the full control effect; nearly all actives have a fitted effect of over 60% in size
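BAZ2B (50 nM) with biotin-H3(5-23)K14Ac peptide (50 nM) in PBS pH 7.4, 0.01% Tween-20, preformed 30 min, then compound 30 min at room temperature; top concentration 110uM. AlphaScreen streptavidin donor/nickel chelate acceptor beads (10 ug/mL final), 20 min dark, signal read.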
PLK1 PBD inh: inhibitors of human PLK1 polo-box domain binding | P53350 | 360,000 tested, 2.8% active | AID 720504 | Plk1 PBD binding of FITC phosphopeptide, fluorescence polarization | Potency, µM, for inactives: max response, negative = inhibition, hits mostly inhibitors; also: potency is read from the fitted curve at half-maximal effect; series mostly up to about 57 µM; % is scaled to controls: 0 for no effect and ±100 for the full control effect; nearly all actives have a fitted effect of over 65% in size
* = called active by the depositor; ? = inconclusive; · = not tested or not shown; ! = not active in a repeat; [ ] = remark or other dose. An excerpt weighted towards active compounds, which were near 12% of everything screened. Unless noted, calls follow the shape of the dose curve; as a rule, active = well fitted curve in the direction sought with a large enough effect; inconclusive = small, poorly fitted or top-dose-only effect, or another doubt; inactive = no such curve, though single readings can be large; an effect the other way counts as inactive or inconclusive.

SMILES | HP1b binding inh | JMJD2A Tudor inh | PI5P4K alpha inh | G9a inh | BAZ2B inh | PLK1 PBD inh
CC(=O)OCC1=C(C(=O)O)N2C(=O)C(NC(=O)CCn3nc(C(F)(F)F)c(Br)c3C3CC3)C2SC1 (stereo not drawn) | 1.8% | -21.5% | 1.8 | 39.8µM* | -0.3% | ?
CCCN(Cc1cc2ccc(C)cc2[nH]c1=O)C(=O)c1ccccn1 | -13.8% | -20.5% | -29.1 | 31.6µM* | 3.2% | ?
O=C(CSC(=S)N1CCCC1)N1CCN(S(=O)(=O)c2cccc([N+](=O)[O-])c2)CC1 | 1.2% | -19.3% | -1.1 | 39.8µM* | -14.1% | ?
O=C1C(=O)N(Cc2ccco2)C(c2cccc(Cl)c2)/C1=C(\O)c1ccc2c(c1)OCCO2 (stereo not drawn) | -14.3% | 79.4µM* | -3.4 | ? | ? | -22.1%
CC(=O)Nc1ccc(-c2cn3c(n2)SCC3)cc1 | ? | -20.0% | -5.4 | 15.6%[2.33 µM] | -14.4% | ?
C=CCc1c(C)nc2nc(SCC(=O)Nc3ccc(OCC)cc3)nn2c1C | 94.3% | -11.6% | · | -2.8%[59 µM] | 40.4% | ·
CC(Sc1nnc(-c2cccnc2)n1C)C(=O)N1CCOCC1 (stereo not drawn) | 29.9% | -15.2% | 8.0 | -23.2%[0.501 µM] | -1.9% | -11.2%
CCOC(=O)c1cc2c(=O)n3ccccc3nc2n(C(C)C)c1=NC(=O)c1cc2ccccc2o1 | 60.4% | 7.5% | · | 13.9%[59 µM] | 12.6% | ·
Cc1nc(S/C(=C\c2ccc(-c3ccc(C(=O)O)c(Cl)c3)o2)C(=O)O)n[nH]1 | 20µM* | 25.1µM* | -70.6* | 3.98µM* | 14.1µM* | ?
O=c1ccc(C(F)(F)F)cn1Cc1cc(=O)n2cc(Br)ccc2n1 | 17.0% | -29.7% | ? | 4.47µM* | 79.4µM* | -6.5%
O=C1NC(=O)/C(=C/c2ccco2)N1 | 45.1% | -1.4% | · | 5.7%[0.501 µM] | 9.0% | ·
COc1ccc(CNCc2ccc(F)cc2)c(OC)c1 | 30.1% | -17.1% | 1.3 | 14.7% | -21.0% | -9.4%
COC(=O)C1=C(C)N(Cc2ccccc2)C(=NCCCCO)N[C@H]1c1ccccc1 | 12.0% | ? | 0.1 | 79.4µM*! | ? | 6.7%
Cc1cccc(-c2nsc(SCC(=O)NCc3ccco3)n2)c1 | -13.8% | -22.1% | · | 31.6µM* | -9.3% | 21.2µM*
COCCCn1c(=N)c(C(=O)NCC2CCCO2)cc2c(=O)n3cc(C)ccc3nc21 (stereo not drawn) | 24.9% | -12.5% | · | 0.3%[59 µM] | -3.1% | ·
CCN1CCn2c3c(c4cc(Cl)ccc42)CCCC31 (stereo not drawn) | 4.3% | -26.0%[11.4 µM] | 21.4 | ? | 35.5µM* | -17.0%
CCOc1ccccc1C(O)C1=CC(=O)c2ccccc2C1=O (stereo not drawn) | -21.2% | 25.1µM* | ? | · | · | ?
Cn1c(SCC(=O)Nc2ccc3c(c2)OCCO3)nnc1C1CC1 | 16.8% | -8.6% | -1.8 | 0.3% | -5.5% | -0.3%
CC(C)c1ccc[n+](-c2nc([O-])sc2C=O)c1 | 9.2% | 0.4% | -5.3 | 21.8%[12.7 µM] | 2.3% | -7.0%
O=C(NC1(C(F)(F)F)NC(=O)N(Cc2ccco2)C1=O)c1cccnc1 (stereo not drawn) | 33.7% | -9.1% | 5.6 | 39.8µM* | 11.1% | -7.2%
CCOc1ccc(NC(=O)CSc2ncc(-c3ccc(F)cc3)n2Cc2ccco2)cc1 | -17.7% | -17.6%[11.4 µM] | 1.6 | ? | 8.91µM* | -14.1%
Cn1c(Cc2ccccc2)nnc1SCCC(=O)Nc1ccccc1 | 6.9% | -7.5% | -7.8 | 7.94µM* | 13.5% | -7.2%
CCN1CCN(S(=O)(=O)Cc2ccccc2)CC1 | 12.2% | -7.7% | · | 13.7%[12.7 µM] | -4.4% | -5.3%
CCCC(=O)NC(=S)Nc1ccccc1C(=O)OC | -7.8% | -15.8%[11.4 µM] | -9.9 | 39.8µM* | 9.4%[57.1 µM] | 29.9µM*
Cc1ccc(N2CCN(C(=O)c3c(C)oc4ncn(CC(C)C)c(=O)c34)CC2)c(C)c1 | 25.2% | -6.1% | · | -27.3%[59 µM] | 0.8%[57.1 µM] | ·
SMILES | HP1b binding inh | JMJD2A Tudor inh | PI5P4K alpha inh | G9a inh | BAZ2B inh | PLK1 PBD inh
Cn1nnnc1SCC(=O)NC(=O)Cc1ccccc1 | ? | ? | ? | -26.3%[59 µM] | 8.2% | 2.99µM*
O=C(O)CCCNC(=O)c1nn(Cc2ccccc2)c(=O)c2ccccc12 | 51.9% | 4.3% | 1.6 | 0.9% | -16.6% | 0.6%
COc1ccc([C@@H]2C=C(C(=O)O)O[C@H](OCCCCO)C2)cc1 | 34.3% | ? | -0.5 | -10.5%[12.7 µM] | 79.4µM* | -4.3%
COc1ccc(C(=O)CSc2nccn2C)cc1 | 4.3% | -11.6% | -12.5 | 50.1µM* | -29.7% | -16.2%
CC1=NN(c2ccccc2C(=O)O)C(=O)C1N=Nc1ccccc1 (stereo not drawn) | ? | ? | ? | 44.7µM* | ? | ?
CCOc1ccc(-n2c(-c3ccc(Br)cc3)cc3c2CC(C)(C)CC3=O)cc1 | ? | 12.6µM* | · | ? | 10µM* | ·
CCN(CC)S(=O)(=O)c1ccc(N2CCOCC2)c(NC(=O)CNCCc2ccccc2)c1 | -23.6%[57 µM] | 39.8µM* | 4.0 | 11.2µM* | 50.1µM* | 4.0%
COc1ccc(-c2cc(C(F)(F)F)nc(SCC(=O)NCCc3ccc(OC)c(OC)c3)n2)cc1 | 28.1% | -7.9% | · | -16.0%[59 µM] | -15.7% | ·
CCOC(=O)c1c(NC(C)=O)sc2c1CCN(Cc1ccccc1)C2 | 23.5% | -25.4% | 5.0 | · | -3.4% | -1.1%
Cc1nc([N+](=O)[O-])cn1CC(=O)Nc1ccc([N+](=O)[O-])cc1 | 25.2% | -20.5% | 0.2 | -2.1% | -23.1% | -12.0%
S=c1[nH]nc([C@@H]2C[C@H]2c2ccccc2)n1-c1ccccc1 | -4.7% | 17.8µM* | -8.4 | 2µM* | -9.4% | -8.0%
Cc1sc(NC(=O)c2ccco2)c(C(=O)c2ccc(Cl)cc2)c1C | ? | ? | -5.6 | 22.4µM* | ? | ?
COc1ccc(F)cc1S(=O)(=O)n1cc(C)nc1-c1ccccc1 | 1.0% | 22.4µM* | ? | 9.4%[59 µM] | -7.5% | 4.23µM*
COc1ccc(C(=O)Nc2ccc(N3CCN(C)CC3)cc2)cc1OC | 23.6% | -13.0% | -0.6 | · | -1.0% | -5.6%
S=c1[nH]nc(COc2ccccc2)n1C1CCCCC1 | 8.6% | 50.1µM* | 0.2 | 2.51µM* | -0.4% | -13.0%
CCN1CCN(C(=O)c2ccccc2Nc2ccc(SC(F)F)cc2)CC1 | 22.5% | -23.6% | 1.3 | 50.1µM* | -28.0% | -11.2%
CCn1c(CNC(=O)c2ccco2)nnc1SCC(=O)c1ccc(OC)cc1 | 29.5% | -9.7% | -1.2 | 3.5%[0.501 µM] | -12.8% | -9.6%

Screening data deposited in PubChem BioAssay by National Center for Advancing Translational Sciences (NCATS).
